Test results: PubChem BioAssay (NCI)
The panel holds about 79,000 compounds, 15% with a hit somewhere; the sample as a whole holds those more often. Unmarked numbers belong to inactive results. The source made the active and inactive calls. Rule as the data show it: active = growth inhibition above about 70%; inactive = the rest.

Assay: NCI Yeast Anticancer Drug Screen. Data for the CLN2oe strain (AID 163);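 also: 0% = growth of vehicle-only control cultures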
Conditions: S. cerevisiae CLN2oe strain, active compounds read high
Procedure: Growth inhibition of yeast strains with defined genetic alterations is measured as a screen for potential anti-cancer activity. Selected strains with alterations in DNA damage repair or cell cycle control were exposed to compounds and growth inhibition was measured relative to vehicle treated controls. The strain used in this assay is CLN2oe

Row | SMILES | growth inhibition (at 1.2 µM) | growth inhibition (at 3.7 µM) | growth inhibition (at 11.0 µM) | growth inhibition (at 33.0 µM) | growth inhibition (at 100.0 µM)
1 | CC(=O)C1=C(O)C2(C)c3c(O)c(C)c(O)c(C(C)=O)c3OC2(Sc2ccccc2)CC1=O (stereo not given) | -1% | 34% | 44% | 52% | 85% (active)
2 | O=Nn1c2ccccc2c2cc([N+](=O)[O-])ccc21 | -32% | -9% | -9% | 55% | 94% (active)
3 | O=C(O)c1[nH]c(=O)c2ccccc2c1Nc1ccccc1 | -3% | 1% | -2% | -1% | 1%
4 | O=C1CC(=O)N(C2CCCCC2)C(=O)N1c1ccccc1S(=O)(=O)Oc1ccccc1 | 6% | -1% | 7% | 43% | 72% (active)
5 | O=[N+]([O-])c1cc(S(=O)(=O)Nc2ccccc2)ccc1Cl | -8% | -1% | 35% | 93% (active) | 98% (active)
6 | COc1ccc2oc(-c3ccc(Cl)cc3)c(N3CCN(C)CC3)c2c1 | -6% | -5% | 98% (active) | 99% (active) | 98% (active)
7 | CC1CCC2(C(=O)O)CCC3(C)C(=CCC4C5(C)CC(O)C(O)C(C)(CO)C5C(O)CC43C)C2C1C (stereo not given) | -6% | -4% | 3% | 7% | 78% (active)
8 | BrCc1ccccc1C(c1ccccc1)c1ccccc1 | 8% | 64% | 97% (active) | 97% (active) | 96% (active)
